The first test can be described thus: compound effects on multiple myeloma cell viability – MM1S, calcein-AM fluorescence, 48 h, basal, profiling panel (AID 1165).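 Note: viability of MM1S multiple myeloma cells under basal unstimulated conditions.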 The note with it: higher = more signal.
For the compound `CCOC(=O)C1=CC[C@@H](c2ccccc2)N(S(=O)(=O)c2ccc(C)cc2)C1`, the z-score is -1.22. The same measure, in the same setting: as for `CCN(CC)c1ccc(N2CC=CC34O[C@@H]5/C=C\CCC(C)OC(=O)C5[C@H]3C(=O)N(CCO)[C@@H]4C2=O)cc1` (some centres not stated), the figure is -0.379. Still for that read-out and setting: the figure for `C=CCOC(=O)[C@H]1[C@@H]2C(=O)O[C@@H](c3ccccc3)[C@@H](c3ccccc3)N2[C@@H](c2ccc(OCCOC(=O)[C@H]3C[C@H]4C(=O)N[C@@H](CCCC[N+](C)(C)C)C(=O)N4[C@H]3c3cccc(OCCO)c3)cc2)[C@]12C(=O)Nc1ccc(I)cc12` is 0.596; for `O=C1C[C@@](C(=O)NCC(F)(F)F)(c2ccc([N+](=O)[O-])cc2)[C@@H](c2ccc(CO)cc2)N1C1CCCCC1` it is -1.34.

The next test in a line: calcein-AM signal in unstimulated myeloma cells – cell-based, calcein-AM fluorescence, 48 h, PK04 Diversity Set, profiling panel (AID 1166).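 Note: cells grown under basal conditions without added stimulus.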 The settings on record: RPMI8226 myeloma viability, higher = more signal.
As for `COC(=O)C1(Cc2ccccc2)C=C2C(=C(C(C)C)C(=O)C2C)CN1` (configuration not stated), the z-score was -1.53. On the same count and under the same terms, as for `Cc1c(NC(=O)/C(C#N)=C/C=C/c2ccccc2[N+](=O)[O-])c(=O)n(-c2ccccc2)n1C`, the figure is -2.1. Consider `[N-]=[N+]=NCc1ccccc1C[C@@]1(C(=O)NCCN2CCOCC2)N=C(c2ccc(OCCCO)cc2)O[C@@H]1c1ccccc1N=[N+]=[N-]`, for which the z-score is -3.68. With `C[n+]1ccc(CCCO)cc1`, the z-score was -1.77. Turning to `CN1C(=O)C2C=CC(C(O)c3c(F)cccc3Cl)N(Nc3ccccc3)C2C1=O` (configuration not stated), the z-score is -1.42. Still for that read-out and setting: as for `C=C[C@@H](C)[C@H](OC(=O)Nc1ccc(SC)cc1)c1ccc(OCCO)cc1`, the figure is 0.794; as for `CC(C)C(O)C1C=CC2C(=O)N(C)C(=O)C2N1N(c1ccccc1)c1ccccc1` (configuration not stated), 0.0729. Still for that read-out and setting: the figure for `O=C1c2ccccc2[C@](Cc2ccccc2I)(C(=O)NCc2ccccc2)[C@H](c2ccc(CO)cc2)N1C1CCCCC1` is -1.99.

(Values after PubChem BioAssay.)
Note: test concentration not given here.
